# Reference: PubChem BioAssay AID651598 (Sanford-Burnham Center for Chemical Genomics, 2012)
# “And” between values parts separate entries of the source, which are not always exact repeats. Equal entries are not always repeated.
# Molecular target: C-X-C chemokine receptor type 6 (Homo sapiens) (UniProt O00574)
# Experiment: APJ beta-arrestin recruitment blockade alongside CXCR6 – cell-based, DiscoveRx, panel, CHO-K1, counter-screen for CXCR6 antagonist project, SAR follow-up (AID 651598)
# Settings: CHO-K1 PathHunter beta-arrestin luminescence, antagonist mode; run 6, at 80 µM (top of the series)
# Chain of C-X-C chemokine receptor type 6 (Homo sapiens) (O00574 whole entry, looked up): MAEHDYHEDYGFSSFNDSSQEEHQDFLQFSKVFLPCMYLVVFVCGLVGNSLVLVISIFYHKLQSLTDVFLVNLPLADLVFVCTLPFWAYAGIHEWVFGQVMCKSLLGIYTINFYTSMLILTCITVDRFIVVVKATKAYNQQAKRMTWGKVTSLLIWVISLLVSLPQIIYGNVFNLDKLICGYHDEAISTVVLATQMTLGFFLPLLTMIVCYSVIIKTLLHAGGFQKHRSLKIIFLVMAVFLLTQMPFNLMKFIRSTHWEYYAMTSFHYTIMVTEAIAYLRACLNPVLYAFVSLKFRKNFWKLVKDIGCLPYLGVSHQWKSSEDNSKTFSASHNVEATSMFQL
row,SMILES,inhibition
1,COc1cc(C(=O)NC2CC3CCC(C2)N3CC(=O)Nc2ccccc2)cc(OC)c1OC (stereo not drawn),57.4% and -0.766%
2,COc1cc(C(=O)NC2CCN(CC(=O)Nc3ccccc3)CC2)cc(OC)c1OC,20.7%
3,COc1cc(C(=O)NC2CC3CCCC(C2)N3CC(=O)Nc2ccccc2)cc(OC)c1OC (stereo not drawn),85.3% and 54.2% and 27.6%
